Bioassay records deposited in PubChem BioAssay by The Scripps Research Institute Molecular Screening Center.
A selection: hits, their analogues and other compounds. The true share with any hit is near 4.1%.
ssDAF12 agonist – activators of S. stercoralis DAF-12 nuclear receptor; HEK293 ssDAF-12/GRIP1 lit1-tk-luc reporter, luminescence; % of 3 µM dafachronic acid response; activation, % at 6.8 µM; actives 1% (n = 370,000);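 active = activation above the mean over all tested compounds plus 3 SD, cut at about 0.9% in these data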;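 also: 0% = DMSO-only wells and 100% = 3 µM delta7-dafachronic acid wells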
DAX1 inh-1 – blocks DAX1 repression of SF-1 activated StAR promoter | AID 652010 | inhibition, % at 6.8 µM | HEK293T StAR-luciferase reporter, SF-1/DAX-1 repression relief | actives 1.1% (n = 370,000);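 active = inhibition above the mean over all tested compounds plus 3 SD, cut at about 3.6% in these data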;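 also: 0% = DAX-1 cells with DMSO and 100% = cells lacking DAX-1 with DMSO; higher inhibition means more luminescence from relief of DAX-1 repression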
DAX1 inh-2 – inhibitors of human orphan nuclear receptor DAX1 (NR0B1); actives 0.99% (n = 340,000); HEK293 Gal4-DAX1 luciferase reporter, luminescence; inhibition, % at 6.75 µM; P51843;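 active = inhibition above the mean over all tested compounds plus 3 SD, cut at about 4.2% in these data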;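 also: 0% = DAX1-transfected cells with DMSO and 100% = empty-vector control cells with DMSO; inhibition shows as a rise in luminescence from relieved DAX1 repression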
hcDAF-12 act – activates DAF-12 receptor from parasite H. contortus; HEK293 hcDAF-12 lit1-tk-luc reporter, luminescence; 0% DMSO, 100% Δ7-dafachronic acid; AID 652067; actives 1.4% (n = 370,000); activation, % at 6.8 µM;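 active = activation above the mean of all tested compounds plus 3 SD, cut at about 5.5% in these data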;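 also: 100% = response to 3 µM Δ7-dafachronic acid high control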
hgDAF-12 ag – hgDAF-12 agonism, primary luciferase screen; HEK293 GAL4-hgDAF12 UAS-luciferase reporter, agonist luminescence; normalized to butyrate control; activation, % at 6.8 µM; actives 1.8% (n = 370,000);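 active = activation above a cutoff set at the mean of all screened compounds plus 3 SD, cut at about 10% in these data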;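 also: 0% = DMSO wells and 100% = sodium butyrate wells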
LXR ag – activates human LXR-beta, counter-screen for hcDAF-12 agonists; shares compounds with hcDAF-12 act; HEK293 Gal4-LXR tk-luc reporter, luminescence, 24 h; normalized: DMSO 0%, positive control 100%; activation, % at 6.8 µM; 3,400 tested, under 10 active;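 active = mean percent activation of the reporter above a cutoff set as the average over tested compounds plus their standard deviation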
Target sequence (P55055 whole entry, looked up, the tested form may be a part): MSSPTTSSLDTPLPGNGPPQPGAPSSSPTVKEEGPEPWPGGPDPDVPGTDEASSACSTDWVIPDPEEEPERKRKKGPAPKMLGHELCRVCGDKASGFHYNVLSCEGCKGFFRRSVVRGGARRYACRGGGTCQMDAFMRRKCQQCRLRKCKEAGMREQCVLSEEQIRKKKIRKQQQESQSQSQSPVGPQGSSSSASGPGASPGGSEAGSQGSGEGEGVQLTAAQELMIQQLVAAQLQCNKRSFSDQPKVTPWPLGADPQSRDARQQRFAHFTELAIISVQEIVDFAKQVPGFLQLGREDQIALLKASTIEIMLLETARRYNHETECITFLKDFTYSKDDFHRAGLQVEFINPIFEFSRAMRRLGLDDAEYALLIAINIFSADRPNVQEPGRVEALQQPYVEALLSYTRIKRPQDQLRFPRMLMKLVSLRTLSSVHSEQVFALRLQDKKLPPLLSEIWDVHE
hcDAF12 conf – hcDAF-12 agonism, confirmation assay | HEK293 hcDAF-12 lit1-tk-luc reporter, luminescence; % of Δ7-dafachronic acid response | activation, % at 6.8 µM | actives 61% (n = 3,400) | AID 743032 | shares compounds with hcDAF-12 act;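 active = mean activation across triplicate tests above the threshold derived from the earlier primary screen, cut at about 5.5% in these data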;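 also: 0% = DMSO only wells and 100% = 3 µM Δ7-dafachronic acid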
Numbers without * were called inactive.

`Clc1ccc2nc(-c3ccc(Br)s3)cn2c1` gave ssDAF12 agonist 1.0*, DAX1 inh-1 3.5, DAX1 inh-2 -2.1, hcDAF-12 act 14.9*, hgDAF-12 ag 11.2*, LXR ag 1.4 and hcDAF12 conf 18.8*.
CC(=O)c1c(CC(=O)O)[nH]n(-c2nc3ccccc3s2)c1=O was read as ssDAF12 agonist -0.3, DAX1 inh-1 1.5, DAX1 inh-2 1.3, hcDAF-12 act 6.6*, hgDAF-12 ag 6.9, LXR ag 0.0 and hcDAF12 conf 4.6.
For S=c1[nH]nc(Cc2cccc3ccccc23)o1 the results were ssDAF12 agonist -0.5, DAX1 inh-1 -0.5, DAX1 inh-2 -0.9, hcDAF-12 act 1.0 and hgDAF-12 ag -1.2.
For COc1ccc2c(=O)c(-c3nc(C)cs3)coc2c1 the results were ssDAF12 agonist 1.1*, DAX1 inh-1 4.1*, DAX1 inh-2 0.2, hcDAF-12 act 7.0*, hgDAF-12 ag 13.8*, LXR ag 1.9 and hcDAF12 conf 14.3*.
For CC12CCC3c4ccc(OCCCO)c([N+](=O)[O-])c4CCC3C1CCC2=O (stereo unspecified) the results were ssDAF12 agonist -1.1, DAX1 inh-1 -0.8, hcDAF-12 act -1.5 and hgDAF-12 ag 0.8.
CC(/C=C\C=C\c1ccccc1)=N\NC(=O)c1cncc(Br)c1 was read as ssDAF12 agonist -0.2, DAX1 inh-1 -0.1, DAX1 inh-2 -0.4, hcDAF-12 act -0.2 and hgDAF-12 ag 1.3.
Screening CO/N=C/C(NC(=O)c1ccc(C(F)(F)F)cc1)C(=O)OC (stereo unspecified) returned ssDAF12 agonist -0.8, DAX1 inh-1 1.4, DAX1 inh-2 -1.0, hcDAF-12 act -1.7 and hgDAF-12 ag -1.6.
`COc1ccccc1C(=O)Nc1nnc(-c2ccccc2)s1` gave ssDAF12 agonist 1.2*, DAX1 inh-1 0.1, DAX1 inh-2 1.1, hcDAF-12 act 6.8*, hgDAF-12 ag 8.6, LXR ag 0.5 and hcDAF12 conf 8.5*.
For CN(C)C(CNC(=O)CCS(=O)(=O)c1ccccc1)c1ccccc1 (stereo unspecified) the results were ssDAF12 agonist 0.5, DAX1 inh-1 -0.2, DAX1 inh-2 0.4, hcDAF-12 act 8.9*, hgDAF-12 ag 3.9, LXR ag -0.1 and hcDAF12 conf 7.1*.
Screening Cc1ccc(S(=O)(=O)N2CCCCC2)cc1NS(=O)(=O)c1ccccc1F returned ssDAF12 agonist -1.0, DAX1 inh-1 -0.9, DAX1 inh-2 0.1, hcDAF-12 act -1.0 and hgDAF-12 ag -4.5.
`Cc1cc(NC(=O)CCl)n(-c2nc3ccccc3s2)n1` gave ssDAF12 agonist 0.4, DAX1 inh-1 0.9, DAX1 inh-2 -1.1, hcDAF-12 act 6.8*, hgDAF-12 ag -0.4, LXR ag 0.1 and hcDAF12 conf 5.1.
`Cc1cccc(C)c1NC(=O)/C(C#N)=C/c1ccc(-c2ccc(C(=O)O)cc2)o1` gave ssDAF12 agonist 0.0, DAX1 inh-1 1.4, DAX1 inh-2 4.3*, hcDAF-12 act 7.0*, hgDAF-12 ag 8.1, LXR ag 0.7 and hcDAF12 conf 5.2.
Screening Cc1ccc(-c2csc(NC(=O)c3cccc(S(=O)(=O)N4CCN(C)CC4)c3)n2)cc1 returned ssDAF12 agonist -0.8, DAX1 inh-1 -0.2, DAX1 inh-2 -0.3, hcDAF-12 act 0.9 and hgDAF-12 ag 3.0.
Screening Cc1ccc(C)c(OCCC(=O)Nc2ccc(S(=O)(=O)N3CCCC3)cc2)c1 returned ssDAF12 agonist -1.6, DAX1 inh-1 -1.3, DAX1 inh-2 -1.2, hcDAF-12 act -2.0 and hgDAF-12 ag -0.4.
Screening Cc1ccc2c(CN3CC(C)CC(C)C3)cc(=O)oc2c1 (stereo unspecified) returned ssDAF12 agonist -0.7, DAX1 inh-1 0.4, DAX1 inh-2 0.3, hcDAF-12 act -0.4 and hgDAF-12 ag -1.5.
For CCOc1ccc(NC(=S)N2CCC(C(N)=O)CC2)cc1 the results were ssDAF12 agonist -1.9, DAX1 inh-1 0.0, DAX1 inh-2 0.8, hcDAF-12 act -1.3 and hgDAF-12 ag 1.7.
For C=CCN1C(=O)C(=O)N(Cc2nc3ccccc3s2)C1=O the results were ssDAF12 agonist 1.2*, DAX1 inh-1 1.3, DAX1 inh-2 3.5, hcDAF-12 act 9.6*, hgDAF-12 ag 5.8, LXR ag 0.9 and hcDAF12 conf 9.7*.
`C[C@@H]1/C=C/CC(=O)N[C@H](c2ccc3ccccc3c2)[C@H](C)/C=C/CC(=O)N[C@@H]1c1ccc2ccccc2c1` gave ssDAF12 agonist -1.0, DAX1 inh-1 -0.6, hcDAF-12 act 8.7*, hgDAF-12 ag -0.2, LXR ag -0.2 and hcDAF12 conf 1.7.
Cc1ccccc1NC(=O)CCS(=O)(=O)c1cccc2nonc12 was read as ssDAF12 agonist -0.9, DAX1 inh-1 -0.5, DAX1 inh-2 2.1, hcDAF-12 act -3.0 and hgDAF-12 ag 1.5.
`CCCC(=O)Nc1c(C(=O)OCC)[nH]c2ccccc12` gave ssDAF12 agonist 0.1, DAX1 inh-1 1.3, DAX1 inh-2 1.7, hcDAF-12 act 3.9 and hgDAF-12 ag 4.2.
Screening O=C(Cc1ccccc1[N+](=O)[O-])NCc1ccc2c(c1)OCO2 returned ssDAF12 agonist 2.2*, DAX1 inh-1 1.9, DAX1 inh-2 1.3, hcDAF-12 act 8.8*, hgDAF-12 ag 12.0*, LXR ag 0.6 and hcDAF12 conf 8.6*.
For N#Cc1ccc(OCC(=O)OCC(=O)Nc2ccc(N3CCOCC3)cc2)cc1 the results were ssDAF12 agonist -0.7, DAX1 inh-1 1.6, DAX1 inh-2 1.4, hcDAF-12 act 0.3 and hgDAF-12 ag -0.5.
Screening O=C(Nn1cnnc1)c1cc(-c2ccccn2)nc2ccccc12 returned ssDAF12 agonist 1.3*, DAX1 inh-1 1.6, DAX1 inh-2 0.2, hcDAF-12 act 10.9*, hgDAF-12 ag 5.6, LXR ag -0.2 and hcDAF12 conf 4.1.
`CN(c1ccccc1)S(=O)(=O)c1ccc(C(=O)Nc2nnc(C3CC3)o2)cc1` gave ssDAF12 agonist -1.0, DAX1 inh-1 0.0, DAX1 inh-2 1.2, hcDAF-12 act 7.2*, hgDAF-12 ag 0.8, LXR ag -0.1 and hcDAF12 conf 0.4.
O=C(NC1CCCC1)[C@@H]1CCCN1C(=O)[C@@H](NS(=O)(=O)c1ccc(F)cc1F)C1CCCCC1 was read as ssDAF12 agonist -0.8, DAX1 inh-1 -0.8, hcDAF-12 act -1.0 and hgDAF-12 ag -0.3.
